Screens deposited in PubChem by The Scripps Research Institute Molecular Screening Center.
Only some compounds are listed: those with a hit (about 3.5% of all), similar ones and a draw of the others.
TEAD-YAP block: TEAD-YAP interaction inhibition, primary screen, TEAD-YAP interaction inhibitor project, luminescence, HEK-TIYL cells; TEAD-Gal4/YAP UAS-luciferase luminescence; inhibition, % at 9.12 µM; hit rate 1.4% among 640,000; in the data active means inhibition above about 32%
FBW7 activator: FBW7 E3 ligase activators, primary screen, biochemical, AlphaScreen, human | hit rate 0.13% among 650,000 | F-box/WD repeat-containing protein 7 (Homo sapiens), Q969H0 | AlphaScreen FBW7–phospho-cyclin E peptide binding, activator screen | normalized activity (activation), % at 26.1 µM; in the data active means normalized activity above about 1.9%;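 further: purified mutant Fbw7 with reduced substrate affinity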
Target sequence (Q969H0 whole entry, looked up): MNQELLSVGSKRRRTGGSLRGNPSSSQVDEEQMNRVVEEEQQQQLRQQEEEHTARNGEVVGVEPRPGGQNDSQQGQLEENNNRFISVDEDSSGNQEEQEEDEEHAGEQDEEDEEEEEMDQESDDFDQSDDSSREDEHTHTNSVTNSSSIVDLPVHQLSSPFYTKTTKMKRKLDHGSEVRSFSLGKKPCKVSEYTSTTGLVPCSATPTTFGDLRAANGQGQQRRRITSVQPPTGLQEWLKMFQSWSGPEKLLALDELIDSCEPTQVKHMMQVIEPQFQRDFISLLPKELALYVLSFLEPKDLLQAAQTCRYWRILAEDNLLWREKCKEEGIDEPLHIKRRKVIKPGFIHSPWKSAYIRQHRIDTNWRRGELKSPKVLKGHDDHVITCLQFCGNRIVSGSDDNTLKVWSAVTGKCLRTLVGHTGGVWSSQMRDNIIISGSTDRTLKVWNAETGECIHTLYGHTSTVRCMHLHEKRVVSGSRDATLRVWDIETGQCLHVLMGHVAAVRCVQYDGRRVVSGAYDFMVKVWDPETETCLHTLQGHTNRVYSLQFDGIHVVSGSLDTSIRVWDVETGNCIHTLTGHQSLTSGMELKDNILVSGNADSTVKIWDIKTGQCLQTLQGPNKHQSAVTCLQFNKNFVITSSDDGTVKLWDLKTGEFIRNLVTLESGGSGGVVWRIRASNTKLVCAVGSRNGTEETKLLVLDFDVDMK
MITF primary: MITF inhibitors, primary screen, biochemical, AlphaScreen, human; inhibition, % at 2.6 µM; hit rate 0.91% among 650,000; Microphthalmia-associated transcription factor (Homo sapiens), O75030; AlphaScreen MITF homodimerization, bead proximity signal; AID 1259374, 2018; in the data active means inhibition above about 50%
GPR151 ag: activators of human GPR151, primary screen, cell-based, PathHunter beta-arrestin, luminescence; G-protein coupled receptor 151 (Homo sapiens), Q8TDV0; PathHunter beta-arrestin GPR151 cells; activation, % at 11.2 µM; hit rate 1% among 650,000; in the data active means activation above about 4.9%
Of the large screens only hits and unclear results are named; the others gave an inactive call.

N#C/C(=C\c1cccc(Cl)c1)C(=O)NCc1ccccc1	none
Cc1cccc(NC(c2ccncc2)c2ccc3cccnc3c2O)n1 (stereo not given)	TEAD-YAP block 68, MITF primary 113
CCN(CC)c1ccc2c(Cl)c(Br)c(=O)oc2c1	FBW7 activator 6.2
Cc1nc(C)n(-c2ccc(Nc3nccc(-c4cncc5ccccc45)n3)cc2)n1	TEAD-YAP block 80.9
COc1cccc2c(SCC(=O)Nc3ccc4c(c3)OCO4)nccc12	TEAD-YAP block 48.3
CC(=O)c1c(C)[nH]c(C(=O)OCC(=O)NC(=O)NCCC(C)C)c1C	none
COc1ccc(/C=N\Nc2nc3ccccc3s2)cc1	TEAD-YAP block 42
CCCCCn1c(=S)[nH]c2cc(C(=O)NCCSCc3ccccc3)ccc2c1=O	none
Nc1ccc(-c2ccc(-c3ccc(N)cc3)cc2)cc1	TEAD-YAP block 74.0, FBW7 activator 43.1
Cc1oc2ccc(Cl)cc2[n+]1CCCS(=O)(=O)O	none
Cc1cccn2c(=O)c(/C=C3\SC(=S)N(C)C3=O)c(NCCc3ccccc3)nc12	none
Cc1ccccc1NC(=O)c1sc2nc3c(cc2c1N)C(=O)CCC3	TEAD-YAP block 39
CN(C)c1ccc(-c2nc3cc(N)ccc3o2)cc1	TEAD-YAP block 79
Cc1cccc(Cn2c(N(C)Cc3ccccc3)nc3c2c(=O)n(C)c(=O)n3C)c1	none
Cn1ccc(CC(=O)N2CCc3ccc(NC(=O)c4ccccc4Cl)cc3C2)c1	TEAD-YAP block 43
Cc1cc(C)c(C#N)c(SCC(=O)Nc2ccccc2C(=O)O)n1	none
COc1ccc(N/C=C/C(=O)c2ccccc2)cc1	TEAD-YAP block 84.0
CNc1cc(-c2cnn(C)c2)nc(Nc2ccc(-n3nc(C)nc3C)cc2)n1	none
COc1ccc(C(Nc2ccccn2)c2ccc3cccnc3c2O)cc1OC (stereo not given)	TEAD-YAP block 70
Cc1ccc(-n2c(SCc3cc(=O)n4ccccc4n3)nc3[nH]ncc3c2=O)cc1Cl	TEAD-YAP block 33.1
CC(C)(C)c1ccc(C(=O)NC(CC(=O)O)c2cccc([N+](=O)[O-])c2)cc1 (stereo not given)	none
Cc1cc(C)c(S(=O)(=O)Nc2ccc(Br)cc2)cc1S(=O)(=O)Nc1ccc(Br)cc1	none
COc1cccc2c1C(=O)c1c(O)c3c(c(O)c1C2=O)C[C@@](O)(C(=O)CO)C[C@@H]3O[C@H]1C[C@H](N)[C@@H](O)[C@H](C)O1	TEAD-YAP block 61.6
Cc1nc2ccc(C(=O)N/N=C/c3ccccn3)cc2[nH]1	none
Oc1ccc(CCNc2nc(Nc3ccccc3)nc3nc[nH]c23)cc1	TEAD-YAP block 52
CCCCOc1ccc(CSCCN)cc1	TEAD-YAP block 46.5
Nc1nc(Nc2ccc3c(c2)OCO3)cc(Nc2nccc3ccccc23)n1	TEAD-YAP block 36
O=C1CCCN1CCCNc1ccnc(N2CCOCC2)n1	none
CCCOC(=O)c1ccc(NS(=O)(=O)c2c(C)nc3sccn3c2=O)cc1	none
CC(C)N(C(=O)Cn1nnc2ccccc2c1=O)C(C)C	none
CCN1C(=O)/C(=C\c2cc(C)n(-c3ccccc3F)c2C)C(C(=O)OC)=C1C	TEAD-YAP block 38
Cn1c(N)c(C#N)c2nc3ccccc3nc21	none
CC(=O)Nc1ccc(NC(=O)c2cccc(N3CCN(c4ccccn4)CC3)n2)cc1	TEAD-YAP block 36
CCOc1ccc(-n2c(-c3ccc(OC)cc3)c[n+]3c2CCCCC3)cc1	TEAD-YAP block 85.2
N.N.N.N.N.N.N.N.N.N.N.N.N.N.O.O.[Cl-].[Cl-].[Cl-].[Cl-].[Cl-].[Cl-].[Ru+2].[Ru+2].[Ru+2]	TEAD-YAP block 41
CCOC(=O)c1cnn(-c2ccc(Cl)nn2)c1/N=C/N(C)C	none
COC(CNS(=O)(=O)c1ccc(Oc2ccc(S(=O)(=O)NCC(OC)OC)cc2)cc1)OC	TEAD-YAP block 48.6
CN1C/C(=C/c2ccco2)C(=O)/C(=C/c2ccco2)C1	none
CC[C@]1(O)CC2CN(CCc3c([nH]c4ccccc34)[C@@](C(=O)OC)(c3cc4c(cc3OC)N(C)[C@H]3[C@@](O)(C(N)=O)[C@H](O)[C@]5(CC)C=CCN6CC[C@]43[C@@H]65)C2)C1 (stereo not given in full)	TEAD-YAP block 47
O=C(NCc1ccccc1)c1ccc2nc(Nc3ncccn3)sc2c1	none
CO/N=C/c1ccc(OC)c(Oc2nc(OC)cc(OC)n2)c1	TEAD-YAP block 33.0
CCc1ccc2oc(-c3cc(NC(=O)c4cccc(C)c4)ccc3O)nc2c1	none
Cc1ccc(C)n1-c1cc(Cl)ccc1C(=O)O	MITF primary 81
COc1ccc(OC)c(C(=O)c2oc3ccc(Cl)cc3c2NC(C)=O)c1	none
Cc1cccc(NC(=O)c2sc3nc(C)nc(N4CCOCC4)c3c2C)c1	none
COc1cc(CNC(=O)c2ccc3ccccc3n2)cc(OC)c1OC	TEAD-YAP block 44.7
CCN(CC)S(=O)(=O)c1ccc2[nH]c3nc(SCc4cccnc4)nnc3c2c1	TEAD-YAP block 37.4
O=[N+]([O-])c1ccc(O)c(/C=N/Nc2ccc(Cl)nn2)c1	TEAD-YAP block 46
CCOC(=O)C(C)Oc1cc(OC(C)C(=O)OCC)c2c3c(c(=O)oc2c1)CCCC3 (stereo not given)	none
NC1=NC(=O)/C(=C\c2ccc(-c3cccc(Cl)c3)o2)S1	none
c1ccc(Nc2nc(Nc3ccc(N4CCOCC4)cc3)c3ncn(-c4ccsc4)c3n2)cc1	TEAD-YAP block 39
Oc1ccc(CCNc2nc(Nc3ccc(N4CCOCC4)cc3)nc3c2ncn3-c2ccsc2)cc1	TEAD-YAP block 42.4
NS(=O)(=O)c1ccc(N=Nc2ccc(O)c3ncccc23)cc1	MITF primary 80
COc1cc(NC(=O)c2ccnc(N3CCN(c4ccccn4)CC3)c2)cc(OC)c1OC	none
CC1C(=O)OC(c2ccccc2)C(C)(C)C1=O (stereo not given)	none
COc1ccc(N2C(N)=C(C#N)C(c3ccc(F)cc3)C3=C2CCCC3=O)cc1 (stereo not given)	TEAD-YAP block 51.2
COc1cc2c(cc1OC)C(C(=O)O)C(c1cc(Cl)ccc1O)N(C)C2=O (stereo not given)	none
Cc1c(N2C(=O)C3C4C=CC(O4)C3C2=O)c(=O)n(-c2ccccc2)n1C (stereo not given)	none
Oc1ccc(Nc2nc(-c3ccc(O)c(O)c3)cs2)cc1	MITF primary 54
COc1ccccc1/C=C/c1nn2c(COc3ccccc3)nnc2s1	none
CCC(Sc1nc2cc(OC)c(OC)cc2c2nc(C)nn12)C(=O)NCc1ccco1 (stereo not given)	none
Cn1c(SCC(=O)N2CCCC2)nnc1-c1ccccc1O	TEAD-YAP block 57.8
c1ccc2sc(N3CCN(C4CCCCC4)CC3)nc2c1	TEAD-YAP block 69
CC(C)[C@@H](CO)Nc1ccc2ncc(-c3ccc(CO)cc3)n2n1	TEAD-YAP block 42.9
C=CCNC(=O)N1CCc2nc(-c3ccc(OC)cc3C)c3c(c2C1)CO[C@@H](c1ccccc1)C3	none (no result: TEAD-YAP block)
COc1ccccc1/C=C/C=N\NC(=O)CCn1cnc2ccccc21	TEAD-YAP block 53
CCC(CC)C(=O)N1CCCC(c2nc(-c3cccc(OC)c3)no2)C1 (stereo not given)	TEAD-YAP block 42
COc1cc(/C=C2\C(=O)N(c3ccc(C(=O)OC(C)C)cc3)N=C2C)ccc1O	none
O=C1NC2(CCN(C(=O)CC3c4ccccc4Oc4ccccc43)CC2)Nc2ccccc21	none
O=C(c1ccc(F)c(F)c1)N1CCN(Cc2nnnn2-c2ccc(F)cc2)CC1	none
COc1ccc(C)cc1NS(=O)(=O)c1cc(Br)cnc1N	none
O=C(Oc1ccc(NS(=O)(=O)c2ccccc2)c2ccccc12)c1ccccc1	TEAD-YAP block 77
